Screening data from PubChem BioAssay.
In the library only some 12% were active in any assay of this set; here they are far more common.
HP1b chromo inh = inhibitors of HP1-beta chromodomain binding to methylated histone tails. P83916. AlphaScreen HP1-beta / biotin-H3K9me3 peptide binding. Potency, µM (highest dose often 114 µM), for the others: at the top dose activity change, negative = inhibition, most hits filed as inhibitors. 0.56% of 390,000 active. AID 540317; further: nearly all actives have a fitted effect of over 70% in size
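Compound inhibition of the preformed complex between 50 nM HP1-beta and 50 nM biotinylated H3K9me3 peptide was read by AlphaScreen. Buffer was PBS pH 7.4 with 0.01% Tween-20. Incubations ran 30 min at room temperature, with 10 ug/mL donor/acceptor beads.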
G9a block = G9a (human) methyltransferase inhibition; AID 504332; G9a H3K9 monomethylation, AlphaScreen, 2 h; 8.8% of 350,000 active; Potency, µM (top dose mostly 102 µM), for inactives: at the highest dose activity, negative = inhibition, usual class: inhibitors; further: on the % scale 0 is the no-effect control and ±100 the full control effect; nearly all actives have a fitted effect of over 75% in size
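Methyltransferase reactions run at room temperature for 2 h (20 nM enzyme, 500 nM biotin-H3K9 peptide, 20 uM SAM) after a 15 min compound preincubation; product detected by AlphaScreen beads and anti-H3K9me1 antibody.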
JMJD2A Tudor inh = blocks the human JMJD2A Tudor domain | AlphaScreen JMJD2A-Tudor / H3K4me3 peptide binding | Potency, µM (highest dose often 114 µM), inactives show at the highest dose activity change, negative = inhibition, most hits filed as inhibitors | 4.4% of 390,000 active | AID 504339; further: on the % scale 0 is the no-effect control and ±100 the full control effect; nearly all actives have a fitted effect of over 50% in size
Sfp inh = Sfp phosphopantetheinyl transferase inhibition. 3.5% of 310,000 active. Biochemical Sfp PPTase activity, qHTS. AID 1490. Q9F4F7. Potency, µM, for inactives: largest response in the series, negative = inhibition, most hits filed as inhibitors;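 further: the enzyme is Sfp with the accession as filed and its product quenches rhodamine fluorescence; 0% = enzyme reaction without inhibitor and -100% = no enzyme wells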
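Reaction rates are the 30-min fluorescence difference (ex 525, em 598 nm) in wells containing 15 nM Sfp, 5 uM rhodamine-CoA and 12.5 uM BHQ-2-YbbR at pH 7.6 with 10 mM MgCl2.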
BAZ2B inh = blocks human BAZ2B; Q9UIF8; AlphaScreen BAZ2B-H3K14Ac peptide displacement; Potency, µM (doses to about 114 µM), for the others: at the top dose activity change, negative = inhibition, hits mostly inhibitors; 4.4% of 360,000 active; further: on the % scale 0 is the no-effect control and ±100 the full control effect; nearly all actives have a fitted effect of over 60% in size
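Complex of BAZ2B and biotin-H3K14Ac (50 nM apiece) forms over 30 min at RT, then faces library compounds up to 110 uM for another 30 min; AlphaScreen beads added, 20 min dark incubation, luminescence read.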
TDP1 inh = inhibitors of human tyrosyl-DNA phosphodiesterase TDP1. Q9NUW8. AID 485290. 0.28% of 350,000 active. recombinant TDP1, AlphaScreen DNA substrate cleavage. Potency, µM (series often up to 130 µM), without a hit: top-dose activity change, negative = inhibition, actives largely listed as inhibitors; further: on the % scale 0 is the no-effect control and ±100 the full control effect; nearly all actives have a fitted effect of over 40% in size
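Enzyme-compound mixtures sat 15 min at room temperature, followed by a 5 min reaction with 15 nM final substrate and 10 min with AlphaScreen beads. Recombinant human Tdp1 was used at 1 nM final.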
Starred values were filed as active, the others as inactive; ? = inconclusive; · = no result shown; [ ] = remark or other dose. The call rests on the fitted dose curve; in most records, active means well fitted curve in the direction sought with a large enough effect; inconclusive means small, poorly fitted or top-dose-only effect, or another doubt; inactive means no such curve, though single readings can be large; an effect the other way counts as inactive or inconclusive. Potency means the concentration at half of the fitted maximal effect.

SMILES	HP1b chromo inh	G9a block	JMJD2A Tudor inh	Sfp inh	BAZ2B inh	TDP1 inh
COc1cccc(-c2cnc(NCc3cc(Cl)ccc3O)n2C)c1	?	8.9µM*	4.5µM*	?	40µM*	7%
N#CCCN(C(=O)COC(=O)COc1ccccc1Cc1ccccc1)c1ccccc1	31%	-5%[12.7 µM]	-9%	·	12%	0%
O=C1NCCN(CC2CCN(CCc3ccc(Cl)c(Cl)c3)CC2)C1=O	-25%	·	79µM*	·	·	·
FC(F)(F)c1ccccc1C1=CC(c2ccccc2)n2ncnc2N1 (stereo not given)	50%	·	-19%	·	·	·
CC(C)(C)c1nnc(NC(=O)CCS(=O)(=O)c2ccccc2)s1	-9%	28µM*	-2%	-23%	-9%	·
Cc1ccc2c(c1)-c1c(cnn1CC(=O)NC(C)CCc1ccco1)CO2 (stereo not given)	3%	45µM*	-28%	?	-32%	5%
CC(C)Cn1c(=O)c2ccccc2n2c(CCC(=O)NC3CCN(Cc4ccccc4)CC3)nnc12	47%	-55%	-11%	4%	20%	4%
NS(=O)(=O)c1ccc(O)c(N2C(=O)c3cccc4c(C(=O)c5ccccc5)ccc(c34)C2=O)c1	·	?	·	-23%	·	8%
CCOC(=O)Cc1nn(C)c(=O)c2ccccc12	6%	-5%[59 µM]	-2%	19%	4%	-5%
C/C(=N\NC(=O)C1CC1)c1cccs1	29%	6%	3%	24%	-4%	6%
Cc1[nH][nH]c(=O)c1C=Nc1ccc(C(F)(F)F)cc1	34%	-29%	-4%	3%	-17%	-5%
Cc1ccc(C2(c3ccccc3)NC(=O)N(CC(=O)NC3CCCCC3)C2=O)cc1C (stereo not given)	17%	14µM*	-17%	·	-3%	-8%
COc1ccccc1NS(=O)(=O)c1cccc(C(=O)NCc2ccncc2)c1	27%	-1%	1%	·	-8%	1%
COc1ccc(C(=O)NCCSc2ccccc2)cc1OC	-14%	-6%	11µM*	16%	-15%	3%
O=C(NCc1ccccn1)c1ccco1	48%	1%	5%	-11%	-14%	2%
O=C(c1cc(-c2ccc(Cl)cc2)on1)N1CCCCCC1	5%	-13%[59 µM]	25µM*	8%	2%	-6%
O=C(CN1CCN(c2ccccc2F)CC1)c1ccc2cc[nH]c2c1	32%	25µM*	-31%	-11%	4%	4%
O=[N+]([O-])c1ccc(CSc2nnc(Cc3ccccc3)o2)cc1	14%	45µM*	-29%	-1%	-33%	2%
Cc1ccc(OCCCSc2nc(-c3ccc(C(C)(C)C)cc3)nc3cc(=O)[nH]n23)cc1C	?	0%[59 µM]	25µM*	·	45µM*	0%
O=C(c1cc(-c2ccc(Br)cc2)on1)N1CCc2ccccc2C1	8%	-2%	50µM*	11%	2%	13%
CCOC(=O)c1oc2ccccc2c1COC(=O)CNC(=O)c1ccc(C)cc1	5%	19%[12.7 µM]	-5%	·	10%	·
O=C(O)c1ccc2c(=O)[nH]c(CCl)nc2c1	84%	56µM*	?	10%	-39%	-2%
CC[N+]1(C)CCC(O)(/C=C/c2ccccc2)C(C(=O)/C=C/c2ccccc2)C1 (stereo not given)	71µM*	·	40µM*	·	·	·
NS(=O)(=O)c1ccc(NNC(=O)c2sccc2Cl)cc1	45%	7.1µM*	3%	12%	33%	·
Cc1[nH]c2ccccc2c1CCO	9%	3%[59 µM]	-5%	-2%	6%	3%
SMILES	HP1b chromo inh	G9a block	JMJD2A Tudor inh	Sfp inh	BAZ2B inh	TDP1 inh
CC(=O)N[C@@H](Cc1c[nH]c2ccccc12)C(=O)OCC(=O)Nc1cc(C)on1	33%	·	-8%	·	·	·
CCOc1cccc2sc(N(CCCN(C)C)C(=O)c3ccc(S(=O)(=O)N4CCc5ccccc5C4)cc3)nc12	13%	·	-6%	-29%	-28%	6%
CC(C)c1ccc(C(CC(=O)O)N2Cc3ccccc3C2=O)cc1 (stereo not given)	27%	-3%	-10%	19%	-11%	·
O=C(c1cc2c(=O)oc3ccccc3c2s1)N1CCN(c2cccc(Cl)c2)CC1	19%	5%[59 µM]	-17%	·	2%	3%
Cc1cccc(N2CCN(S(=O)(=O)c3cccc4nonc34)CC2C)c1 (stereo not given)	-21%	35µM*	?	13%	·	9%
COc1cc(C(=S)N2CCOCC2)cc(OC)c1OS(=O)(=O)c1ccc(C)cc1	-11%	28µM*	-30%	56µM*	?	3%
Cc1ccc(Cn2nc(C)c(NC(=O)CSc3nc4c(c(C(F)(F)F)n3)CCc3ccccc3-4)c2C)cc1	21%	13%[59 µM]	-9%	10%	-7%	0%
Nc1c(-c2n[nH]c(=S)n2-c2ccc(Cl)cc2Cl)cnn1-c1ccccc1	54%	4.5µM*	6%	3%	1%	·
COc1ccc2c(CNCc3cccs3)c(C(=O)O)n(Cc3ccc(F)cc3Cl)c2c1	0%	-6%[59 µM]	-33%	·	?	5%
COc1cc(/C=C/C(=O)Nc2ccc(C)cc2)cc(OC)c1OC	12%	-3%[59 µM]	-14%	-2%	-33%	2%
COC(=O)C1=C(C(=O)OC)[C@@H]2N(C)c3ccccc3[C@@]23C[C@@H](C(=O)OC)N(S(=O)(=O)c2c(C)noc2C)C3=N1	·	·	·	-2%	·	11%[12.3 µM]
O=C(C(=O)N1CCCC1)c1c(-c2ccccc2)[nH]c2ccccc12	8%	17%	-1%	13%	2%	·
COc1ccc(NS(=O)(=O)c2ccc(N3CC(O)=C(c4ccccc4)C3=N)cc2)cc1	25%	21%[59 µM]	-6%	19%	-16%	·
COc1ccc(/C=N/Nc2nc(C(=O)O)cs2)cc1	34%	40µM*	?	?	45µM*	·
O=[N+]([O-])c1cc(Br)cc(/C=N/n2cnnc2)c1O	-12%	32µM*	-34%	18%	?	-2%
CC1CN(C(=O)CSc2nnc3c(Cl)cc(Cl)cn23)CC(C)O1 (stereo not given)	35%	79µM*	-2%	12%	-3%	-2%
Cc1ccc(S(=O)(=O)c2cc3c(=O)n4ccccc4nc3n(Cc3ccco3)c2=N)cc1C	21%	?	-6%	79µM*	-46%	1%
O=C(C1CCCN(S(=O)(=O)c2cccs2)C1)N1CCN(c2cccc(Cl)c2)CC1 (stereo not given)	23%	-18%[59 µM]	-17%	·	-11%	2%
O=C(COC(=O)Cc1ccc(Br)cc1)NCc1ccc(F)cc1	17%	-5%	-15%	12%	2%	-5%
CCCCN(C)CCCNC(=O)c1cc(Nc2ccc(OC)c(OC)c2)nc2ccccc12	-6%	71µM*	?	3%	-26%	·
N#Cc1c(NC(=O)CSc2ccccn2)oc(-c2ccccc2)c1-c1ccccc1	22%	-40%[59 µM]	-30%	19%	?	2%
C#CCOCCOCCOCCNc1nc(N2CCN(C(=O)Cn3cc(CCCN=C(N)N)nn3)CC2)nc(N2CCN(C(=O)[C@H]([C@@H](C)CC)n3cc(CCCCN)nn3)CC2)n1	34%	?	-5%	·	7%	2%
